Data on 19 compounds can be found in PubChem BioAssay (Tox21).

Activity calls are given as the source filed them. Unless noted, the call rests on the fitted dose curve; in most records, active means well fitted curve in the direction sought with a large enough effect in the repeat runs; inconclusive means weak or mixed curves; inactive means flat fitted curve, though single readings scatter. Positions of bridges follow the written chain, without caps; N, C: chain ends. Non-standard residues stand in square brackets, D forms with d. Residues, ends and D or L forms follow the SMILES beside them. *: point of attachment. X2 = CC[C@H](C)CCCCC(=O)*; Dab = NCC[C@H](N)C(=O)O

Test [1] is described as follows: qHTS assay to test for compound auto fluorescence at 535 nm (green) in HEK293 cells (AID 720680). Conditions: green autofluorescence 485/535 nm; series mostly up to 46 µM. In general terms: In qHTS, concentration-response curves come from the screen itself.
Test [2] is described as follows: qHTS assay to test for compound auto fluorescence at 460 nm (blue) in HEK293 cell free culture (AID 720681). Conditions: cell-free medium, autofluorescence 405/460 nm (blue); series mostly up to 46 µM. Put shortly:
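Compounds were added to cell-free DMEM with 10% FBS and fluorescence read directly. The blue channel used 405 nm excitation and 460 nm emission, with triamterene as the reference fluorophore.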

A short description of test [3]: qHTS assay to test for compound auto fluorescence at 535 nm (green) in HEK293 cell free culture (AID 720682). The conditions noted are these: cell-free medium, green autofluorescence 485/535 nm; series mostly up to 46 µM. In outline:
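Using fluorescein as calibrant, autofluorescence was quantified at 485/535 nm in cell-free DMEM containing 10% FBS after pintool addition of compound or vehicle.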

Test [4] is described as follows: qHTS assay to test for compound auto fluorescence at 590 nm (red) in HEK293 cell free culture (AID 720683). The conditions noted are these: cell-free medium autofluorescence, Ex540/Em590 red; series mostly up to 46 µM. Put shortly:
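Cell-free wells of DMEM with 10% FBS received compound, and intrinsic fluorescence was read at excitation/emission 540/590 nm. Values expressed as equivalence to Rose Bengal sodium.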

Test [5] in a line: qHTS assay to test for compound auto fluorescence at 590 nm (red) in HepG2 cell free culture (AID 720684). The conditions noted are these: cell-free medium autofluorescence, red 540/590 nm; series mostly up to 46 µM. Put shortly:
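Rose Bengal sodium served as the reference for red signal. Test compounds were dispensed into serum-containing MEM (10% FBS) without cells, and plates were read at 540/590 nm.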

The nature of test [6]: qHTS assay to test for compound auto fluorescence at 460 nm (blue) in HepG2 cell free culture (AID 720685). Conditions: Cell-free culture medium, blue autofluorescence 405/460 nm; series mostly up to 46 µM. Put shortly:
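Cell-free plates of MEM plus 10% FBS received 23 nL compound or DMSO vehicle; blue-channel (405/460 nm) intensity scored against triamterene as reference fluorophore.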

Test [7] in a line: qHTS assay to test for compound auto fluorescence at 535 nm (green) in HepG2 cell free culture (AID 720686). Conditions: Cell-free medium, green autofluorescence 485/535 nm; series mostly up to 46 µM.
Test [8] can be described thus: qHTS assay to test for compound auto fluorescence at 460 nm (blue) in HepG2 cells (AID 720687). The conditions noted are these: autofluorescence 405/460 nm, 1 h; series mostly up to 46 µM. In outline:
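HepG2 cells in MEM with 10% FBS, attached overnight at 37 C, were exposed to compound or DMSO for 1 hr at 37 C, 5% CO2. Blue fluorescence was read at 405/460 nm, with triamterene as reference fluorophore.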

Test [9] has as its target Glucocorticoid receptor (Homo sapiens) (UniProt P04150). The test is described as follows: qHTS assay to identify small molecule agonists of the glucocorticoid receptor (GR) signaling pathway (AID 720691; active means well fitted activation curve with a large enough effect in the signal ratio in the repeat runs, not every such curve was filed as active; inconclusive means weak or mixed curves, or effect the other way; inactive means no such curve, though single readings can be large or run the other way; the % refers to the signal ratio; further: potency means the concentration at half of the fitted maximal effect). Conditions: GR-bla HeLa, beta-lactamase reporter ratio, 18 h; activation: at 62.4 µM (top of the series). Put shortly: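 Agonist-mode qHTS in HeLa cells stably expressing a glucocorticoid-response-element beta-lactamase reporter. Fluorescence intensity read with FRET substrate (2 h, room temperature) after 18 h compound treatment at 37 C.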

Sequence of Glucocorticoid receptor (Homo sapiens) (P04150 whole entry, looked up): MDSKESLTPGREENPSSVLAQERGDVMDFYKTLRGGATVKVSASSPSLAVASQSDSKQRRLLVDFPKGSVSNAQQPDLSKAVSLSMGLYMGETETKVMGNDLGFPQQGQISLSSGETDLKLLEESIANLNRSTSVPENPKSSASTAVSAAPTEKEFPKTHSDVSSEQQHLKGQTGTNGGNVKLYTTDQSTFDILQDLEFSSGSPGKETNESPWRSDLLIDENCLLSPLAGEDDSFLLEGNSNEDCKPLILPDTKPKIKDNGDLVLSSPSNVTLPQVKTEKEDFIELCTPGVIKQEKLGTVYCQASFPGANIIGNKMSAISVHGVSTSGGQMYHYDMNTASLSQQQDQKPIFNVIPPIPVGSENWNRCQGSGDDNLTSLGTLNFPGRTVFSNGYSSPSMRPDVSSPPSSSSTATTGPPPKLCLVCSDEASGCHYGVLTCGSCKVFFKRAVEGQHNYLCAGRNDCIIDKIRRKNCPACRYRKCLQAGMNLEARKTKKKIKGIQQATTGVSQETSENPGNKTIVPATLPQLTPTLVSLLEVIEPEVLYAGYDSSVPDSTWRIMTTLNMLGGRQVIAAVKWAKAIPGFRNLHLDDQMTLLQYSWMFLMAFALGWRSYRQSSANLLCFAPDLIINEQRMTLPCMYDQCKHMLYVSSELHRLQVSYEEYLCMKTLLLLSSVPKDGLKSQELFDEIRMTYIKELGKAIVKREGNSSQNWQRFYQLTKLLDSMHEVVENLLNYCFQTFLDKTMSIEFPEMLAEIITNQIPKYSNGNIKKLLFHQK

Turning to `COc1ccc(CC2c3cc(OC)c(OC)cc3CC[N+]2(C)CCC(=O)OCCCCCOC(=O)CC[N+]2(C)CCc3cc(OC)c(OC)cc3C2Cc2ccc(OC)c(OC)c2)cc1OC` (stereo unspecified), the Potency result in [1], in test [2], in test [3], in [4], in [5] and in [7] was “inactive” each time. In addition, the call in test [6] and in test [8] was inactive. Moreover, in [9], the Potency is 1290 nM [inconclusive] (active).
`CN[C@@H]1[C@@H](O)[C@@H](O[C@@H]2[C@@H](O)[C@H](O[C@H]3O[C@H](CN)[C@@H](O)[C@H](O)[C@H]3O)[C@@H](N)C[C@H]2NC(=O)C(O)CN)OC[C@]1(C)O` (stereo partly specified): the Potency result in test [1], in test [2], in test [3], in test [4], in [5] and in test [7] was “inactive” in each case. In addition, the result in test [6] and in test [8] was inactive. Further, in [9], the Potency was 6010 nM (active).
Consider `NC(=O)C[C@@H](N)C(=O)O`, for which the Potency entry in [1], in [2], in test [3], in [4], in test [5] and in test [7] was “inactive” throughout. Moreover, the Potency entry in test [9] is “inactive”. The call in test [6] and in test [8] was inactive.
In the case of `C[C@H](CCCC(C)(C)O)[C@H]1CC[C@H]2[C@@H]3CC=C4C[C@@H](O)CC[C@]4(C)[C@H]3CC[C@]12C`, the Potency entry in test [1], in [2], in test [3], in test [4], in test [5] and in test [7] was “inactive” throughout. Besides, the Potency result in [9] was “inactive”. Besides, the compound was classed as inactive in test [6] and in test [8].
Turning to `CCC(=O)OCC(=O)[C@@]1(OC(=O)CC)[C@H](C)C[C@H]2[C@H]3[C@H]([C@@H](O)C[C@@]21C)[C@@]1(C)C=CC(=O)C=C1C[C@H]3Cl`, the Potency entry in [1], in test [2], in test [3], in test [4], in [5] and in [7] was “inactive” throughout. The result in [6] and in [8] was inactive. In [9], the Potency was 20.4 nM (active).
`CN1C(=O)CN2CCc3ccccc3C2c2cc(Cl)ccc21` (stereo unspecified): the Potency result in test [1], in test [2], in test [3], in test [4], in test [5] and in test [7] was “inactive” each time. Also, in test [9], the Potency entry is “inactive”. In addition, the outcome in test [6] and in test [8] was inactive.
For the compound `CC(=O)[C@@]1(O)CC[C@H]2[C@@H]3C=C(Cl)C4=CC(=O)[C@@H]5C[C@@H]5[C@]4(C)[C@H]3CC[C@@]21C`, the Potency entry in test [1], in test [2], in test [3], in [4], in test [5] and in test [7] was “inactive” throughout. Moreover, the Potency result in test [9] was “inactive”. Moreover, the result in test [6] and in [8] was inactive.
On to `C[C@]12C=CC(=O)C=C1CC[C@@H]1[C@@H]2[C@@H](O)C[C@@]2(C)[C@H]1CC[C@]2(O)C(=O)COC(=O)CCC(=O)O`, for which the Potency result in test [1], in [2], in test [3], in [4], in test [5] and in [7] was “inactive” each time. Further, the outcome in test [6] and in [8] was inactive. The Potency in test [9] was 268 nM [inconclusive] (active).
As to `Cc1ccccc1CNc1ncnc2c1ncn2[C@@H]1O[C@H](CO)[C@@H](O)[C@H]1O`, the Potency entry in test [1], in [2], in test [3], in test [4], in test [5] and in [7] was “inactive” throughout. Besides, in [9], the Potency entry was “inactive”. Also, the compound was classed as inactive in [6] and in test [8].
`CCCCCCCCCCCCCC[n+]1ccc(C)cc1`: the Potency entry in [1], in [2], in test [3], in test [4], in test [5] and in [7] was “inactive” throughout. For the same compound, the Potency result in [9] was “inactive”. The compound was called inactive in test [6] and in test [8].
For `Cc1cc(C)c(NC(=O)C[C@H](CC(=O)O)c2cccc3ccccc23)c(C(=O)N2CCC3(CCCC3)CC2)c1`, the Potency entry in test [1], in test [2], in test [3], in test [4], in test [5] and in test [7] was “inactive” throughout. Also, in test [9], the Potency entry is “inactive”. The compound was called inactive in test [6] and in test [8].
Regarding `CC(/C=C/C=C(\C)C(=O)O[C@@H]1O[C@H](CO[C@@H]2O[C@H](CO)[C@@H](O)[C@H](O)[C@H]2O)[C@@H](O)[C@H](O)[C@H]1O)=C\C=C\C=C(C)\C=C\C=C(/C)C(=O)O[C@@H]1O[C@H](CO[C@@H]2O[C@H](CO)[C@@H](O)[C@H](O)[C@H]2O)[C@@H](O)[C@H](O)[C@H]1O`, the Potency entry in [1], in test [2], in test [3], in [4], in test [5] and in [7] was “inactive” in each case. For the same compound, the Potency entry in test [9] was “inactive”. The result in [6] and in test [8] was inactive.
Turning to `CC[C@H](C)CCCCC(=O)N[C@@H](CCN)C(=O)N[C@H](C(=O)N[C@@H](CCN)C(=O)N[C@H]1CCNC(=O)[C@H]([C@@H](C)O)NC(=O)[C@H](CCN)NC(=O)[C@H](CCN)NC(=O)[C@H](CC(C)C)NC(=O)[C@@H](CC(C)C)NC(=O)[C@H](CCN)NC1=O)[C@@H](C)O` (X2-[Dab]T[Dab][Dab][Dab][dL]L[Dab][Dab]T; lactam 4-C), the Potency result in test [1], in test [2], in test [3], in test [4], in [5] and in test [7] was “inactive” throughout. Moreover, in test [9], the Potency entry is “inactive”. Further, the result in [6] and in test [8] was inactive.
For `CCC(C)C(C(=O)OCC[N+](C)(CC)CC)c1ccccc1` (stereo unspecified), the Potency entry in test [1], in test [2], in test [3], in test [4], in test [5] and in test [7] was “inactive” throughout. The Potency result in test [9] was “inactive”. The compound was classed as inactive in [6] and in test [8].
Consider `COc1ccc(/C=C/C(=O)OCCC(C)C)cc1`, for which the Potency result in [1], in test [2], in test [3], in test [4], in [5] and in [7] was “inactive” throughout. The Potency result in [9] is “inactive”. In addition, the compound was classed as inactive in [6] and in test [8].
As for `Nc1c(Br)cc(Br)cc1CNC1CCC(O)CC1` (stereo unspecified), the Potency result in [1], in [2], in test [3], in test [4], in [5] and in [7] was “inactive” in each case. Further, in test [9], the Potency result was “inactive”. Also, the call in test [6] and in test [8] was inactive.
Take `CC(C)(CO)[C@@H](O)C(=O)NCCCC(=O)O`: the Potency entry in [1], in test [2], in test [3], in [4], in test [5] and in test [7] was “inactive” in each case. Besides, the Potency entry in test [9] was “inactive”. The compound was called inactive in test [6] and in test [8].
For the compound `CN1CCC(OC(=O)C(Oc2ccc(Cl)cc2)Oc2ccc(Cl)cc2)CC1`, the Potency result in test [1], in [2], in test [3], in test [4], in test [5] and in test [7] was “inactive” throughout. For the same compound, the Potency entry in test [9] was “inactive”. Besides, the result in test [6] and in test [8] was inactive.
Turning to `CC(=O)OCC(=O)[C@@]12OC3(CCCC3)O[C@@H]1C[C@H]1[C@@H]3CCC4=CC(=O)C=C[C@]4(C)[C@@]3(F)[C@@H](O)C[C@@]12C`, the Potency result in [1], in test [2], in test [3], in test [4], in [5] and in [7] was “inactive” throughout. In addition, the call in test [6] and in test [8] was inactive. Moreover, in test [9], the Potency is 19 nM (active).
